The results in this text go back to PubChem BioAssay (NCI).

Structures are written as SMILES. About 83,000 compounds went through this panel and 20% of them were active in at least one assay; those are over-represented in the sample as a whole.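 The endpoint reported here, percent growth, reads 100 for growth as untreated, 0 for no net growth and -100 for all cells dead.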 A number with no mark means an inactive call. Calls of active or inactive are those of the source. Rule for the calls: active = growth percent below 10; inactive = the rest.

What all share (experiment): NCI-60 one-dose screen, 48 h (100 = growth as untreated, 0 = no growth, -100 = all killed)
What all share (details): 10 µM unless noted

Assay [1] relates to NCI-H23 lung.
The subject of assay [2] is NCI-H226 lung.
Assay [3] relates to NCI-H322M lung.
Assay [4] has as its system HOP-62 NSCLC.
For assay [5], the system named is NCI-H460 lung.
Assay [6] has as its system NCI-H522 lung.
Assay [7] has as its system A549/ATCC NSCLC.
Assay [8] deals with 786-0 renal.
For assay [9], the system named is COLO 205 colon.
The test system of assay [10] is DU-145 prostate.
Assay [11] has as its system K-562 leukemia.
Assay [12] has as its system MDA-MB-231 breast.
In assay [13] the test system is RXF 393 renal.
For assay [14], the system named is SF-268 CNS.
The test system of assay [15] is SF-295 CNS.
For assay [16], the system named is SF-539 CNS.
For assay [17], the system named is UACC-257 melanoma.
The subject of assay [18] is M14 melanoma.
For assay [19], the system named is MALME-3M melanoma.

Regarding `C#C[C@]1(O)CC[C@H]2[C@@H]3CC=C4c5sc(-c6ccc(C)cc6)nc5CC[C@]4(C)[C@H]3CC[C@@]21C`, the growth is 46.4% in assay [1]; 99.3% in assay [2]; 33% in assay [3]; 23.2% in assay [4]; -0.692% (active) in [5]; 27.6% in assay [6]. Besides, the growth in assay [7] was 38.3%; in assay [8] it was -52.5% (active); in assay [9] it was 104%; in assay [10] it was 39.8%; in assay [11], 6.37% (active); in assay [12], 4.97% (active). The growth in [13] was -68.1% (active); in assay [14], 7.62% (active); in [15], -66.5% (active); in [16] it was -47.7% (active); in [17] it was -17.9% (active); in assay [18] it was -49.9% (active).

On to `C#C[C@]1(O)CC[C@H]2[C@@H]3CC=C4c5sc(-c6cccc(O)c6)nc5CC[C@]4(C)[C@H]3CC[C@@]21C`, for which the growth in [1] was -26.8% (active); in assay [2], -29.4% (active); in [3] it was -5.55% (active); in assay [4], -20.8% (active); in assay [5], -52.9% (active); in [6], 3.14% (active). The growth in assay [7] is -16.2% (active); in [8], -57.6% (active); in [9] it was -25.3% (active); in assay [10], 2.17% (active); in assay [11] it was -5.49% (active); in [12], -40.8% (active). In addition, the growth in assay [13] is -68.5% (active); in [14] it was -15.4% (active); in assay [15], -64.7% (active); in assay [16], -68.9% (active); in assay [17], -42.6% (active); in assay [18], -41.1% (active).

On to `NS(=O)(=O)c1ccc(-n2cc(-c3cccc(NC(=O)c4ccc(N5CCOCC5)c(C(F)(F)F)c4)c3)nn2)cc1`, for which the growth in [1] was 26.3%; in assay [2], 15.5%; in [3], 26%; in [4], 11.8%; in assay [5] it was 50.7%; in [6], 39.9%. The growth is 53.5% in assay [7]; 33.6% in assay [8]; 50.7% in [9]; 41.1% in assay [10]; 19.3% in assay [11]; 43.8% in assay [19]. The growth is 52% in [12]; 68.9% in assay [14]; 32.6% in [15]; 42.7% in [16]; 82.5% in assay [17]; 45.3% in [18].

In the case of `COc1ccc2c(c1)Oc1nc(N)c(C#N)c(N)c1C2Sc1ccc(C)cc1` (stereo not drawn), the growth in [1] was -19.3% (active); in assay [2], -1.63% (active); in assay [3] it was 51.9%; in assay [4] it was 100%; in assay [5], -37.6% (active); in [6], -51.5% (active). In addition, the growth in assay [7] is 75.6%; in assay [8], -80.7% (active); in assay [9], -16.7% (active); in assay [10] it was -50% (active); in assay [11], 4.37% (active); in assay [19] it was -57% (active). Moreover, the growth in assay [12] was -77.1% (active); in assay [14], 50%; in assay [15] it was 92.9%; in assay [16] it was -34% (active); in assay [17], 9.55% (active).

As to `COc1ccc(/C=C(\C#N)C(=O)N2c3ccccc3Sc3ccc(SC)cc32)cc1F`, the growth was 91.4% in [1]; 88.8% in assay [2]; 90% in assay [3]; 97% in assay [4]; 94.4% in assay [5]; 84.5% in [6]. For the same molecule, the growth in assay [7] is 85.7%; in assay [8] it was 84.4%; in assay [9] it was 111%; in assay [10], 97.3%; in assay [11] it was 80.8%; in assay [12] it was 84.7%. The growth is 100% in assay [13]; 91.8% in assay [14]; 104% in assay [15]; 96.7% in assay [16]; 93.1% in [17]; 105% in assay [18].

As for `O=C(CCn1c[n+](CC(=O)c2ccc(-c3ccccc3)cc2)c2ccccc21)Nc1cccc2cccnc12`, the growth is 60.2% in assay [1]; 57% in assay [2]; 82.8% in assay [3]; 94.4% in [4]; 55.3% in assay [5]; 41.7% in [6]. Further, the growth in [7] is 89.8%; in assay [8], 71.5%; in assay [9], 44.2%; in assay [10] it was 78.9%; in [11], 22.9%; in assay [12] it was 49.6%. In addition, the growth in [13] was 69.6%; in assay [14] it was 55%; in [15] it was 89.6%; in assay [16] it was 75.5%; in assay [17], 23.6%; in [18], 49.1%.

As for `COc1cc2nc(Cl)nc(Nc3cccc(C4=Nc5c(N)nc(N)nc5NC(c5ccc6c(c5)OCO6)C4)c3)c2cc1OC` (stereo not drawn), the growth was 78.7% in assay [1]; 85.3% in assay [2]; 83.4% in assay [3]; 40.7% in assay [4]; 55.5% in assay [5]; 74.1% in assay [6]. Besides, the growth in [7] was 86.1%; in assay [8], 61.8%; in assay [10], 81.4%; in assay [11], 4.53% (active); in [12], 79.9%; in [13], 56.1%. For the same molecule, the growth in [14] is 75.6%; in assay [15], 37.7%; in assay [16], 86.5%; in assay [17] it was 105%; in [18] it was 89.7%.

`CCC1=Cc2cc(OC)ccc2OC12C=Cc1cc(OC)ccc1O2` (stereo not drawn): the growth is 17% in [1]; 65.4% in assay [2]; 50.2% in [3]; 64.3% in assay [4]; 4.15% (active) in assay [5]; -23.9% (active) in assay [6]. Also, the growth in assay [7] was 26.5%; in assay [8], 37.3%; in assay [10] it was 19.9%; in assay [11], 12.6%; in [19] it was 58.4%; in assay [12], 34.9%. For the same molecule, the growth is 39.2% in [14], 15.7% in assay [15], -23.7% (active) in assay [16] and 79.6% in assay [17].

For `O=C1/C(=C/C=C/c2ccco2)SC(=S)N1c1ccccc1`, the growth in assay [1] is 70.7%; in [2] it was 67.8%; in assay [3], 87.2%; in assay [4] it was 104%; in [5] it was 91.2%; in assay [6] it was 58%. Moreover, the growth was 52.9% in assay [7]; 71.1% in [8]; 97.6% in assay [10]; 64.6% in assay [11]; 15.5% in assay [19]; 80.3% in [12]. Further, the growth in assay [13] is -33.5% (active); in assay [14], 108%; in [15], 91.3%; in assay [16], 90.3%; in assay [17], 83.2%; in assay [18], 40.7%.
